In PubChem BioAssay (EPA / NIEHS):
The source made the active and inactive calls. How the source made its calls: active means hit-call score of the fitted dose curve at least 0.9, where 1 is the maximum; inactive means score below 0.9.

Key:
[1] = ATG_Ets_CIS: Attagene CIS-FACTORIAL HepG2 Assay for human Erythroblast Transformation Specific (ETS) (AID 2282941); settings: HepG2 ETS cis-reporter transcription, actives raise or lower the signal
Summary of the method: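 Bidirectional fit versus DMSO of reporter mRNA signal, detected by RT-PCR and capillary electrophoresis in HepG2 cells transiently transfected with cis-element reporters and dosed 24 h.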

[2] = biological target: Hepatocyte nuclear factor 3-beta (Homo sapiens) (UniProt Q9Y261); test: ATG_FoxA2_CIS: Attagene CIS-FACTORIAL HepG2 Assay for human Forkhead box A2 (FOXA2) (AID 2282942); settings: HepG2 cis-reporter transcription factor activity, 24 h; actives raise or lower the signal
Summary of the method: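 Endogenous transcription factor activity was read in HepG2 cells carrying transiently transfected cis-promoter reporter units. After 24 h dosing, reporter mRNA was quantified by RT-PCR and capillary electrophoresis, and values fitted bidirectionally versus DMSO.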

[3] = ATG_FoxO_CIS: Attagene CIS-FACTORIAL HepG2 Assay for human Forkhead box O (FoxO) (AID 2282943); settings: HepG2 Attagene cis-reporter, FoxO element, mRNA; actives raise or lower the signal
Summary of the method: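 Read-out: fluorescence of 6-FAM-labelled reporter cDNA fragments resolved by capillary electrophoresis. Transiently transfected HepG2 cells were dosed for 24 h; activity fitted in both directions relative to DMSO controls.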

[4] = ATG_GATA_CIS: Attagene CIS-FACTORIAL HepG2 Assay for human GATA Binding Protein (AID 2282944); settings: HepG2 GATA cis-element reporter, Attagene multiplex mRNA; actives raise or lower the signal
Summary of the method: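 Reporter transcripts from a GATA cis-regulated unit, among multiplexed reporters in transfected HepG2 cells, were measured by RT-PCR with capillary electrophoresis after 24 h dosing. Induction or loss scored relative to DMSO.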

[5] = ATG_GLI_CIS: Attagene CIS-FACTORIAL HepG2 Assay for human Zinc Finger Protein GLI1 (AID 2282945); settings: HepG2, Attagene cis-factorial reporter mRNA, GLI element; actives raise or lower the signal
Summary of the method: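 Transiently transfected HepG2 cells report endogenous transcription factor activity via cis-element-driven reporter units. After 24 h compound exposure, reporter mRNA was measured by RT-PCR with capillary electrophoresis; bidirectional fitting against DMSO baseline.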

[6] = ATG_GRE_CIS: Attagene CIS-FACTORIAL HepG2 Assay for human Glucocorticoid Response Elements (GRE) (AID 2282947); settings: HepG2 GRE cis-reporter, Attagene multiplex mRNA; actives raise or lower the signal
Summary of the method: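 Fluorescence intensity of reporter-specific cDNA fragments, separated by capillary electrophoresis, provides the signal. Constructs carry cis-regulating promoters in transiently transfected HepG2 liver cells; 24 h incubation; fitting is bidirectional against DMSO.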

[7] = ATG_ISRE_CIS: Attagene CIS-FACTORIAL HepG2 Assay for human Interferon Regulatory Factor 1 (IRF1) binding to an Interferon-Stimulated Response Element (ISRE) (AID 2282948); settings: HepG2 ISRE cis-reporter (Attagene), mRNA transcription readout; actives raise or lower the signal
Summary of the method: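 Uses HepG2 liver cells transfected with cis-regulated reporters and measures mRNA 24 h post-dosing through RT-PCR, primer-extension labelling and capillary electrophoresis, with DMSO as negative control.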

[8] = ATG_M_32_CIS: Attagene CIS-FACTORIAL HepG2 Assay for M32 Transcription Factor (Internal Marker) (AID 2282949); settings: HepG2 Attagene cis-factorial M32 reporter, mRNA; actives raise or lower the signal;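 further: background control marker of the multiplexed CIS panel rather than a real target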
Summary of the method: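 HepG2 transfectants (cis-regulated reporter transcription units) dosed 24 h. Reporter mRNA by RT-PCR plus CE, analysed as gain or loss relative to DMSO.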

[9] = biological target: Hypoxia-inducible factor 1-alpha (Homo sapiens) (UniProt Q16665); test: ATG_HIF1a_CIS: Attagene CIS-FACTORIAL HepG2 Assay for human Hypoxia Inducible Factor 1 (HIF1A) (AID 2282951); settings: HepG2 Attagene cis-factorial HIF1a reporter transcription; actives raise or lower the signal
Summary of the method: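 Measures endogenous transcription-factor activity through cis-regulated reporter mRNA in HepG2. Cells dosed 24 h; transcripts quantified by RT-PCR with 6-FAM-labelled products separated by capillary electrophoresis; DMSO serves as negative control.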

[10] = biological target: Hepatocyte nuclear factor 6 (Homo sapiens) (UniProt Q9UBC0); test: ATG_HNF6_CIS: Attagene CIS-FACTORIAL HepG2 Assay for human Hepatocyte Nuclear Factor 6 (HNF6) (AID 2282952); settings: HepG2 Attagene cis-factorial HNF6 reporter transcription; actives raise or lower the signal
Summary of the method: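 First, HepG2 cells were transfected with the multiplexed cis reporter library and dosed with chemical for 24 h. Next, RNA was reverse-transcribed, PCR-amplified and fluorescently labelled. Finally, HpaI-digested fragments were read by capillary electrophoresis.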

[11] = biological target: Heat shock factor protein 1 (Homo sapiens) (UniProt Q00613); test: ATG_HSE_CIS: Attagene CIS-FACTORIAL HepG2 Assay for human Heat Shock Transcription Factor 1 (HSE) (AID 2282953); settings: HepG2 HSE cis-reporter, Attagene RNA transcription; actives raise or lower the signal
Summary of the method: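 Endogenous transcription factor activity in transiently transfected HepG2, read as reporter mRNA by RT-PCR with fluorescent capillary electrophoresis after 24 h. Gain or loss of signal fitted versus DMSO baseline.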

[12] = ATG_MRE_CIS: Attagene CIS-FACTORIAL HepG2 Assay for human Metal Responsive Element (MRE) (AID 2282954); settings: HepG2 MRE cis-reporter transcription, Attagene multiplex; actives raise or lower the signal
Summary of the method: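 Measured here is mRNA induction from an MRE cis-element reporter in HepG2 after 24 h, quantified by fluorescence of labelled RT-PCR products on capillary electrophoresis; gain- and loss-of-signal fits use DMSO as baseline.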

[13] = biological target: Paired box protein Pax-6 (Homo sapiens) (UniProt P26367); test: ATG_Pax6_CIS: Attagene CIS-FACTORIAL HepG2 Assay for human Paired Box 6 (PAX6) (AID 2282956); settings: HepG2 CIS-FACTORIAL PAX6 reporter transcription, RNA readout; actives raise or lower the signal
Summary of the method: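 DMSO-referenced bidirectional fits of reporter mRNA fluorescence; HepG2 with transient cis-promoter MRTUs, 24 h post-dose, RT-PCR plus capillary electrophoresis detection.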

[14] = ATG_PPRE_CIS: Attagene CIS-FACTORIAL HepG2 Assay for human Peroxisome Proliferator-activated Response Element (PPRE) (AID 2282958); settings: HepG2 PPRE cis-element reporter, Attagene transcription factor profiling; actives raise or lower the signal
Summary of the method: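 Cells are first transfected transiently with the multiplexed reporter library, then dosed for 24 h. Total RNA is reverse-transcribed, amplified, fluorescently end-labeled and HpaI-cut before capillary electrophoresis; activity is fitted bidirectionally against DMSO controls.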

[15] = ATG_Sox_CIS: Attagene CIS-FACTORIAL HepG2 Assay for human SRY-box transcription factor (SOX) (AID 2282960); settings: HepG2 Attagene cis-factorial SOX reporter, mRNA; actives raise or lower the signal
Summary of the method: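 Transient MRTU transfection of HepG2; 24 h compound incubation; TriZol RNA, oligo(dT) RT, PCR, 6-FAM primer extension, HpaI cut, CE. Bidirectional fit, DMSO = baseline.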

[16] = ATG_M_06_CIS: Attagene CIS-FACTORIAL HepG2 Assay for M06 Transcription Factor (Internal Marker) (AID 2282950); settings: HepG2 Attagene CIS-FACTORIAL M06 internal marker reporter; actives raise or lower the signal
Summary of the method: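 Serves as a background control readout. Transfected HepG2 exposed to compounds for 24 h, then reporter transcripts quantified by fluorescent RT-PCR and capillary electrophoresis. Both directions fitted against DMSO baseline.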

[17] = ATG_PBREM_CIS: Attagene CIS-FACTORIAL HepG2 Assay for human Phenobarbital-responsive Enhancer Module (PBREM) (AID 2282955); settings: HepG2 PBREM cis-reporter, Attagene multiplexed transcription; actives raise or lower the signal
Summary of the method: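 Fluorescence of labelled reporter cDNA fragments, resolved by capillary electrophoresis, gives mRNA induction in transfected HepG2 cells treated for 24 h; DMSO serves as negative control and baseline.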

[18] = ATG_PXRE_CIS: Attagene CIS-FACTORIAL HepG2 Assay for human Pregnane X Receptor Element (PXRE) (AID 2282957); settings: HepG2 Attagene CIS-FACTORIAL PXRE reporter, mRNA; actives raise or lower the signal
Summary of the method: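 After a 24 h chemical incubation, total RNA from transfected HepG2 cells was reverse-transcribed and reporter cDNA amplified, FAM-labeled, HpaI-digested and sized by capillary electrophoresis. DMSO served as baseline for bidirectional curve fitting.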

[19] = ATG_RORE_CIS: Attagene CIS-FACTORIAL HepG2 Assay for human RAR-related Orphan Receptor Element (RORE) (AID 2282959); settings: HepG2 Attagene cis-factorial RORE reporter, mRNA; actives raise or lower the signal
Summary of the method: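 Cells were HepG2 carrying transfected cis-regulated reporter constructs, dosed for 24 hours. Total RNA was reverse-transcribed and reporter cDNA amplified, fluorescently labeled and sized by capillary electrophoresis. Activity was fitted bidirectionally relative to DMSO.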

[20] = biological target: Bile acid receptor (Homo sapiens) (UniProt Q96RI1); test: ATG_IR1_CIS: Attagene CIS-FACTORIAL HepG2 Assay for human Nuclear Receptor Subfamily 1 Group H Member 4 (NR1H4), IR1 submotif (AID 2282946); settings: IR1 reporter transcription, actives raise or lower the signal
Summary of the method: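 Fluorescence of capillary-separated, HpaI-digested RT-PCR reporter products gave IR1-element mRNA induction in HepG2 cells 24 h after dosing. Endogenous transcription factors drove the cis-regulated reporters; activity was fitted bidirectionally against DMSO.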

Measured: AC50

Paired box protein Pax-6 (Homo sapiens), sequence (P26367 whole entry, looked up): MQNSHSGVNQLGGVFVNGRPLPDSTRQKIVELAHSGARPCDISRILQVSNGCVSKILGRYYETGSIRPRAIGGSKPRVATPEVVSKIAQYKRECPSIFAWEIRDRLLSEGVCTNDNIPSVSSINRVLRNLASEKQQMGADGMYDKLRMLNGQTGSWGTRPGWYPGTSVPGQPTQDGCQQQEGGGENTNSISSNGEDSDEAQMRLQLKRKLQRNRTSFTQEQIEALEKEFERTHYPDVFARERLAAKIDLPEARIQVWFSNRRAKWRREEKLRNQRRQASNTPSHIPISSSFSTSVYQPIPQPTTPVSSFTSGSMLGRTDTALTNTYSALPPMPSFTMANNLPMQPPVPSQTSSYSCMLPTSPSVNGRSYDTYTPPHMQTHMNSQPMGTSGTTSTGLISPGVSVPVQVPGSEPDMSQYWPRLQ
Bile acid receptor (Homo sapiens), sequence (Q96RI1 whole entry, looked up): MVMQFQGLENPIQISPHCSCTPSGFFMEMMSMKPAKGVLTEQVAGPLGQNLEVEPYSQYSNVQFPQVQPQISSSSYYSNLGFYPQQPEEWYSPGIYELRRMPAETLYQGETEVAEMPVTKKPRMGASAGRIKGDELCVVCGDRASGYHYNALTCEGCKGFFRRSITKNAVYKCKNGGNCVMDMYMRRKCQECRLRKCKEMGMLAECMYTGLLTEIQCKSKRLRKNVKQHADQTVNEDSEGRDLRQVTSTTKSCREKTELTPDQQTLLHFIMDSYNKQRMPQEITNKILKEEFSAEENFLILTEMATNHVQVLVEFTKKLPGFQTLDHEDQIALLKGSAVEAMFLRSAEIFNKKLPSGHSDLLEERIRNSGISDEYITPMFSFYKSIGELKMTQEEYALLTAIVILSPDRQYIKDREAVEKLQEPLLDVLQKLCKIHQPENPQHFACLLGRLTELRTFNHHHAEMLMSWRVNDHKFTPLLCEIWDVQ
Heat shock factor protein 1 (Homo sapiens), sequence (Q00613 whole entry, looked up): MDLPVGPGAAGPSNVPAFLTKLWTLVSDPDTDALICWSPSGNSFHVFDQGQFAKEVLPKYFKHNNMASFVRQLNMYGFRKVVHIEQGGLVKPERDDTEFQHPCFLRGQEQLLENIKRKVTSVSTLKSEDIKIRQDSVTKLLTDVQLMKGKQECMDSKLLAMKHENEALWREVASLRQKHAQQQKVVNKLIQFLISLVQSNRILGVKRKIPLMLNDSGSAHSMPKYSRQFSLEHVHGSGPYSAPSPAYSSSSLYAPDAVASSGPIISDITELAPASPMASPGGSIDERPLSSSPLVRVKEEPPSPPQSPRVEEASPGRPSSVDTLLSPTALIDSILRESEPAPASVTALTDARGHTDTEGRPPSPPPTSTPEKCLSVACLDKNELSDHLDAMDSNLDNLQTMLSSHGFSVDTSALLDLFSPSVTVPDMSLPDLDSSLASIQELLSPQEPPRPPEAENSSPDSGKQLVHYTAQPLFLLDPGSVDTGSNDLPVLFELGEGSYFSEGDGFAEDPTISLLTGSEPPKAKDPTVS
Hepatocyte nuclear factor 6 (Homo sapiens), sequence (Q9UBC0 whole entry, looked up, the tested form may be a part): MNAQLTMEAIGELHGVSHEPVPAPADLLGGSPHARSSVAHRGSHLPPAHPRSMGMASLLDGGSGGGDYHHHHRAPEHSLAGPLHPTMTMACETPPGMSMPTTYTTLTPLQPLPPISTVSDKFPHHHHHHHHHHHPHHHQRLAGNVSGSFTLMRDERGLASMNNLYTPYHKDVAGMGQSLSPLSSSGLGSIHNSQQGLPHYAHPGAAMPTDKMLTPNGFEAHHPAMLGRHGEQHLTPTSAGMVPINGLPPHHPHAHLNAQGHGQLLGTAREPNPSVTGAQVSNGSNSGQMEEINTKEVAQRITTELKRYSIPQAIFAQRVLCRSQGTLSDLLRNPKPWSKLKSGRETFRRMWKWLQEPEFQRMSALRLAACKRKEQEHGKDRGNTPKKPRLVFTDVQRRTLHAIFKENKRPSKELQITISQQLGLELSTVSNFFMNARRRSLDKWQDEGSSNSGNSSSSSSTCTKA
Hypoxia-inducible factor 1-alpha (Homo sapiens), sequence (Q16665 whole entry, looked up): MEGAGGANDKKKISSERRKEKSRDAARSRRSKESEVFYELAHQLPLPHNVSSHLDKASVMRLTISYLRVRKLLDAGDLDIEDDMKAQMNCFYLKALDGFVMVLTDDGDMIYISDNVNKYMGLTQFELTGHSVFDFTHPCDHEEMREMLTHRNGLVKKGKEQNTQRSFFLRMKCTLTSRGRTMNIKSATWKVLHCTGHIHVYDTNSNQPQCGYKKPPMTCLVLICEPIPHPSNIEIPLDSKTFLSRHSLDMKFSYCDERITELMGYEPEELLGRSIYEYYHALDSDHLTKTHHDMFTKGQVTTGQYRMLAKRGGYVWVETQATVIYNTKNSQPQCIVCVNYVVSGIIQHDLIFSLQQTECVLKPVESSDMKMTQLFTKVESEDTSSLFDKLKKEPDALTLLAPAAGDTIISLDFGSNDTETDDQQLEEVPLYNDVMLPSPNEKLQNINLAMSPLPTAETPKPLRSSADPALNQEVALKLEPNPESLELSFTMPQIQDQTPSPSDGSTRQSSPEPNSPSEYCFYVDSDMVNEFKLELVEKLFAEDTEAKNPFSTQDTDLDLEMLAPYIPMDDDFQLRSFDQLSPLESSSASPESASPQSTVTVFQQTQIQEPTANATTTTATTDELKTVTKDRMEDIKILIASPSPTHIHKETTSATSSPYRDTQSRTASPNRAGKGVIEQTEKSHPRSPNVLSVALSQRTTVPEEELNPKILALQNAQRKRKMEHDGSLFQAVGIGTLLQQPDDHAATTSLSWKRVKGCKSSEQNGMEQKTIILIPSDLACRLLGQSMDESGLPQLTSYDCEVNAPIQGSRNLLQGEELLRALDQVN
Hepatocyte nuclear factor 3-beta (Homo sapiens), sequence (Q9Y261 whole entry, looked up): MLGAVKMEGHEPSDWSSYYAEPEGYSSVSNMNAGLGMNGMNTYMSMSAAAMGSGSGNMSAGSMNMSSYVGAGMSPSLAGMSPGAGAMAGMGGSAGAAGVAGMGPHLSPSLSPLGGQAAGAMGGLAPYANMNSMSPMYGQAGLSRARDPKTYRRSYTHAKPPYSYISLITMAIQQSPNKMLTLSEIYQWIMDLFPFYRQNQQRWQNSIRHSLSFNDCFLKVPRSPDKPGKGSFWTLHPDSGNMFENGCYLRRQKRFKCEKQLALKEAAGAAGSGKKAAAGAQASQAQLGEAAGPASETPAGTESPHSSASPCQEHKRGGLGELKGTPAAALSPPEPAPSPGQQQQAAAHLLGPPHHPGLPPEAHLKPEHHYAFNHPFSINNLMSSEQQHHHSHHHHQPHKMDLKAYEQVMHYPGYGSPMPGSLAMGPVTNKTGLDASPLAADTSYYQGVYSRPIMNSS

ClC(Cl)=C(Cl)C(Cl)=C(Cl)Cl
active: [3] 180 µM | [5] 158 µM | [6] 165 µM | [7] 100 µM | [11] 144 µM | [12] 152 µM
not listed: [16] | [17] | [18] | [19] | [20]
inactive: all other assays above

O=S(=O)(c1ccc(Cl)cc1)c1ccc(Cl)cc1
active: [18] 4.46 µM
not listed: [7] | [12] | [20]
inactive: all other assays above

COc1ccc(OC)c(C=O)c1
active: [18] 16.9 µM
not listed: [5] | [17]
inactive: all other assays above

Clc1ccc(C2(Cn3cncn3)CC(Br)CO2)c(Cl)c1 (centres undefined)
active: [9] 26 µM | [11] 177 µM | [12] 145 µM | [17] 6.34 µM | [18] 1.23 µM | [14] 99.5 µM | [19] 70.7 µM
not listed: [1] | [3]
inactive: all other assays above

COc1cc2c(cc1OC)[C@@]13CCN4CC5=CCO[C@H]6CC(=O)N2[C@H]1[C@H]6[C@H]5C[C@H]43
active: [9] 30.3 µM | [18] 36.6 µM
not listed: [1] | [3] | [5] | [6] | [14] | [16] | [20]
inactive: all other assays above

COP(=S)(OC)Oc1cc(Cl)c(Cl)cc1Cl
active: [14] 26.6 µM
not listed: [1] | [3] | [18] | [19] | [20]
inactive: all other assays above

O=C(Cc1ccccc1)c1ccccc1
active: [18] 27.2 µM
not listed: [1] | [14]
inactive: all other assays above
